The values below come from PubChem BioAssay (NCATS).

Several values for one entry are separate records, joined by “and”; a condition that tells them apart may be missing. Equal entries are not always repeated. Records with an inconclusive call do not appear. Activity calls are given as the source filed them. Unless noted, calls come from the whole dose curve; as a rule, active = well fitted curve in the direction sought with a large enough effect; inconclusive = small, poorly fitted or top-dose-only effect, or another doubt; inactive = no such curve, though single readings can be large; an effect the other way counts as inactive or inconclusive. Bounds are passed on as bounds.

Test [1] in a line: AP1 Signaling Pathway (AID 357; active = well fitted curve in either direction with a large enough effect, not every such curve was filed as active; note: % is set by controls: 0 for no effect and ±100 for the full control effect). The conditions noted are these: ME-180 AP-1-bla reporter, EGF-induced, beta-lactamase ratio, 5 h. An outline of the steps: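 Cells are seeded overnight, exposed to compound titrations and an EC50 level of EGF for 5 hours at 37 °C, then loaded with CCF4 dye for 2.5 hours. Beta-lactamase activity under the AP-1 element is read as a blue/green ratio.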

The target of test [2] is Cytochrome P450 1A2 (Homo sapiens) (UniProt P05177). The test is described as follows: p450-cyp1a2 (AID 410; calls by dose curve;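 note: -100% = full effect of reference inhibitor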). An outline of the steps: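 Read-out is luminescence from luciferin produced by CYP1A2 demethylation of Luciferin-ME (100uM, at Km). Detection reagent stopped the 60 min NADPH-dependent reaction; signals were normalized to 57 uM furafylline.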
Cytochrome P450 1A2 (Homo sapiens), sequence (P05177 whole entry, looked up): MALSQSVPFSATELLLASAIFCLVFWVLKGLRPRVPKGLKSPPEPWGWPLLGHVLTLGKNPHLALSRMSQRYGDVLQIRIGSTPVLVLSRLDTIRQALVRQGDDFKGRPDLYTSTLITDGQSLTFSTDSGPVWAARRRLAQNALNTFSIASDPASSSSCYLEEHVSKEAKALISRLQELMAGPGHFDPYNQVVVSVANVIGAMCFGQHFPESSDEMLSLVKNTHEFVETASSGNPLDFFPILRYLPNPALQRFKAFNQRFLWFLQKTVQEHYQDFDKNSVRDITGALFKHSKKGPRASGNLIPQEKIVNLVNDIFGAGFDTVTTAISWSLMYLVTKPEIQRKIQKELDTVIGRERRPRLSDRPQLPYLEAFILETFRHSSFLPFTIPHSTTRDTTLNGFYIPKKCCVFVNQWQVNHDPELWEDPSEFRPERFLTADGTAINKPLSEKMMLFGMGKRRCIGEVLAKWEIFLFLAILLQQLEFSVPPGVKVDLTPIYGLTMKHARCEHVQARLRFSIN
Test [3] in a line: NFAT Signaling Pathway (AID 444; active = well fitted curve in either direction with a large enough effect, not every such curve was filed as active;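 note: carbachol stimulus at about its EC50 of 1 µM final; % is set by controls: 0 for no effect and ±100 for the full control effect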). The conditions noted are these: Jurkat NFAT-bla M1, carbachol, beta-lactamase ratio, 5 h; at 7.69 µM (top of the series) unless noted. The essentials:
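Read-out: CCF4 FRET ratio (460 nm/530 nm) after 1 h RT dye loading, used for %activity and AC50 from titration series. Cells: Jurkat NFAT-β-lactamase/M1 line, treated with compound plus 1 uM carbachol for 5 h, 37 °C.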

A short description of test [4]: Stat Signaling Pathway (AID 446; active = well fitted curve in either direction with a large enough effect, not every such curve was filed as active;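 note: ME-180 cervical cancer cells given 40 pM IL-6 alongside compound; SIE-controlled beta-lactamase reporter measured as 460/530 nm FRET emission ratio; % is set by controls: 0 for no effect and ±100 for the full control effect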). The following applies: ME-180 (cervical carcinoma) SIE beta-lactamase reporter, IL-6 stimulated, 5 h. The essentials:
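Normalization used AC90 stimulation (300 pM IL-6) and AC90 inhibition (125 nM pan-JAK inhibitor at 40 pM IL-6). The underlying signal is SIE-driven beta-lactamase in ME-180 cells after 5 h IL-6 exposure with compound.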

For test [5], the target named is Glucocorticoid receptor (Homo sapiens) (UniProt P04150). The test is described as follows: GR-GFP Redistribution (AID 450;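 active = compounds whose dose series gives a full or clear partial fitted curve of increased nuclear translocation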; note: potency is the fitted concentration of half-maximal effect). The conditions noted are these: U2OS GR-GFP nuclear translocation, laser cytometry, 2 h.
Glucocorticoid receptor (Homo sapiens), sequence (P04150 whole entry, looked up, the tested form may be a part): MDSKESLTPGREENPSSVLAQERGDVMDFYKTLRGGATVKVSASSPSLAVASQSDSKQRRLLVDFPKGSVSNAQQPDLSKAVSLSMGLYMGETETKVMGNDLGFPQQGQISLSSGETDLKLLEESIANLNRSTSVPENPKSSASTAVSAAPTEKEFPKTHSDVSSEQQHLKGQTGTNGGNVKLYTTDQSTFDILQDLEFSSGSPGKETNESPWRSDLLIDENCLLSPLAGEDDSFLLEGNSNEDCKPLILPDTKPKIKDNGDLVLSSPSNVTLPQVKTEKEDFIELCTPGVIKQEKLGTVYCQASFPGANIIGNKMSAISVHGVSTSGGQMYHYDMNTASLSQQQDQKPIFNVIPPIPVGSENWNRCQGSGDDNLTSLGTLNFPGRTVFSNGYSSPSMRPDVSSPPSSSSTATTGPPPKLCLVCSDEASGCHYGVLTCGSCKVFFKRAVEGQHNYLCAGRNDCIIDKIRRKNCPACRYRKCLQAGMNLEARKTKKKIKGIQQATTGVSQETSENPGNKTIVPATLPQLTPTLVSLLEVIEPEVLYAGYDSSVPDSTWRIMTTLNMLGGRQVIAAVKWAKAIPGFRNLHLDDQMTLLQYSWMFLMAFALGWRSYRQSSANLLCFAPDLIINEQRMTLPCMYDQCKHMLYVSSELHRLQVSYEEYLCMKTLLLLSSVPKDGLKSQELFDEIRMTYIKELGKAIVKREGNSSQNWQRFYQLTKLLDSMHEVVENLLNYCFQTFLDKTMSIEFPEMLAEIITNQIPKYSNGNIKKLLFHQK
For test [6] the target is unchanged. The experiment in a line: GR-EFC Redistribution (AID 451; calls by dose curve; note: potency is the fitted concentration of half-maximal effect). The conditions noted are these: CHO-K1 GR-EFC translocation, beta-gal luminescence, 2 h. The essentials: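 Translocation of GR-ED fusion to nuclear EA restores b-gal, read by luminescence after 1 h room-temperature detection. Engineered CHO-K1 biosensor cells, 1,000/well, exposed 2 h at 37 C to titrations up to 46 uM final.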

The target of test [7] is Mitogen-activated protein kinase 10 (Mus musculus) (UniProt Q61831). The test is described as follows: JNK3 AlphaScreen Assay (AID 530; active = well fitted curve in either direction with a large enough effect, not every such curve was filed as active;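 note: kinase came from lysate of stimulated human HepG2 cells; signal reports phosphorylation of biotinylated GST-cJun 1-79 at Ser73 with 10 µM ATP; % is set by controls: 0 for no effect and ±100 for the full control effect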). The essentials:
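Kinase buffer: 20 mM Tris-HCl pH 7.6, 10 mM MgCl2, 1 mM DTT, 0.1 mM Na3VO4, 0.01% Tween-20; ATP 10 uM. Substrate biotin-GST-cJun(1-79), enzyme from activated HepG2 lysates. Detection by Ser73 phospho-antibody AlphaScreen.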
A general note: Bead proximity is the source of the signal in Alpha formats.

Test [8] concerns the target 3',5'-cyclic-AMP phosphodiesterase 4B (Homo sapiens) (UniProt Q07343). The test is described as follows: qHTS Assay for Inhibitors of PDE-IV (AID 607; active = well fitted activation curve with a large enough effect in the main read-out, with a control signal flat, not every such curve was filed as active; note: % of control where 0% means no effect). An outline of the steps:
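HEK293 ACTOne cells with CNG channel (1000/well), endogenous PDE4; membrane potential dye, compounds up to 22.9 uM final. Fluorescence Ex 535/Em 590; RO 20-1724 (100 uM final) as reference.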
On the technique in general: qHTS replaces the single test concentration by a dilution series.

Test [9] can be described thus: qHTS Assay for Lipid Storage Modulators (AID 1519; calls by dose curve). The following applies: Drosophila S3 cells, BODIPY lipid droplet/cell ratio, laser cytometry, cells loaded with oleic acid; for activity change, negative = inhibition: at 25.7 µM (top of the series). An outline of the steps: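 Cells seeded at 5,000 per well were treated with compounds over a concentration series and loaded with oleic acid (400 uM, as added). Lipid droplet fluorescence (488 nm excitation, 500-530 nm channel) was read by laser-scanning cytometry and normalized to 20 uM Triacsin C.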

Test [10] addresses ATP-dependent 6-phosphofructokinase (Trypanosoma brucei brucei) (UniProt O15648). The experiment in a line: qHTS Assay to Find Inhibitors of T. brucei phosphofructokinase: hit validation (AID 492961). An outline of the steps: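 Measures ADP output of PFK (1.25 nM) at 0.1 mM ATP, 0.5 mM F6P, pH 8.0 TEA buffer with 5 mM MgCl2. No-enzyme wells define full inhibition; uninhibited enzyme wells define zero.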

The target of test [11] is Ubiquitin carboxyl-terminal hydrolase 1 (Homo sapiens) (UniProt O94782). The test is described as follows: Inhibitors of USP1/UAF1: Pilot qHTS (AID 504865).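 Note: rhodamine fluorescence freed from ubiquitin-rhodamine substrate followed over time; top concentration of the series differs between compounds; % is set by controls: 0 for no effect and ±100 for the full control effect; nearly all actives have a fitted effect of over 35% in size.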 An outline of the steps:
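Enzyme-free wells gave the negative control, while test wells held 1nM USP1/UAF1 preincubated with compound for 15 min at room temperature. Ub-Rho at 150nM final started the reaction, and fluorescence at 480/540 nm was recorded kinetically.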

In test [12] the target is Luciferin 4-monooxygenase (Photinus pyralis) (UniProt P08659). The experiment in a line: Biochemical firefly luciferase enzyme assay for NPC (AID 624030).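 Note: purified P. pyralis luciferase at 10 nM with luciferin and ATP substrate; 0% = DMSO and -100% = full luciferase inhibition by PTC124 control; nearly all actives have a fitted effect of over 70% in size.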 An outline of the steps:
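Direct inhibition of firefly luciferase enzyme (10 nM final, 50 mM Tris Acetate) assessed by luminescence within 5 minutes. Percent activity scaled between DMSO and PTC124 positive control, with concentration-effect curves classified by fit quality and response.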

Test [13] is described as follows: qHTS profiling for inhibitors of Plasmodium falciparum proliferation (AID 504749).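 Note: 0% = DMSO vehicle and full inhibition = artemisinin control; nearly all actives have a fitted effect of over 60% in size.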 The following applies: P. falciparum in erythrocytes, SYBR Green DNA, 72 h, at 12.8 µM (top of the series). An outline of the steps: (§1)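 In a 72 h erythrocytic culture (37 C, humidified, 5% CO2) at 2.5% hematocrit and 0.3% starting parasitemia, compounds were tested; SYBR Green I in detergent lysis buffer stained parasite DNA overnight.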

Another test relates to AS120. The test is described as above. The following applies: P. falciparum in erythrocytes, SYBR Green DNA, 72 h; series mostly up to 28.7 µM. The essentials: as §1
Another test has as its system CP238. The description is as above. The conditions noted are these: P. falciparum in erythrocytes, SYBR Green DNA, 72 h; series mostly up to 12.8 µM. An outline of the steps: as §1
The subject of the next test is CP265. The description is as above. The conditions noted are these: P. falciparum in erythrocytes, SYBR Green DNA, 72 h; series mostly up to 12.8 µM. The essentials:
as §1

The test system of the next test is FAB9. The test is described as above. The conditions noted are these: P. falciparum in erythrocytes, SYBR Green DNA, 72 h; series mostly up to 12.8 µM. An outline of the steps:
as §1

Test [14] addresses Pyruvate kinase (Leishmania mexicana) (UniProt Q27686). The test is described as follows: qHTS Validation Assay for Inhibitors of Leishmania Mexicana Pyruvate Kinase (AID 945).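 Note: 0% = DMSO only neutral control wells.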 An outline of the steps:
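Eight-point qHTS titrations in triplicate, data normalized to DMSO neutral control. Reaction: 0.2 nM LmPYK E451W mutant, 0.5 mM PEP, 0.1 mM ADP, 7 mM MgCl2, pH 7.2, one hour at room temperature; luminescent ATP detection.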

Test [15] concerns the target Alpha-galactosidase A (Homo sapiens) (UniProt P06280). The experiment in a line: Counterscreen for Glucocerebrosidase Inhibitors: qHTS Assay for Human alpha-Galactosidase at pH 4.5 (AID 992). Note: 0% is about no effect. The essentials: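 Steps: enzyme (2 nM final), then compound across 0.7 nM to 77 uM, then 80 uM fluorogenic galactopyranoside substrate; incubate 20 min at room temperature; quench at pH 10; measure fluorescence at 365/440 nm.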

Test [16] has as its target alpha-glucosidase (Oryza sativa, rice) (UniProt Q653V4). The experiment in a line: Counterscreen for Glucocerebrosidase Inhibitors: qHTS Assay for Rice alpha-Glucosidase at pH 5.0 (AID 997).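 Note: 0% = full activity with enzyme and -100% = basal without enzyme.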 An outline of the steps:
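Endpoint fluorogenic assay at pH 5.0: compounds (0.7 nM to 77 uM) titrated against 4 nM rice enzyme and 400 uM 4-MU-alpha-glucoside for 20 min at room temperature; NaOH/glycine stop, read ex 365/em 440 nm, Hill-fitted AC50.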
Background: Counterscreens check selectivity or assay interference.

Setting [17] is: at 7.69 µM (top of the series) unless noted.
Where [18] appears, read: measured here: cell count channel max response.
Where [19] appears, read: measured here: lipid channel max response.

ATP-dependent 6-phosphofructokinase (Trypanosoma brucei brucei), sequence (O15648 whole entry, looked up): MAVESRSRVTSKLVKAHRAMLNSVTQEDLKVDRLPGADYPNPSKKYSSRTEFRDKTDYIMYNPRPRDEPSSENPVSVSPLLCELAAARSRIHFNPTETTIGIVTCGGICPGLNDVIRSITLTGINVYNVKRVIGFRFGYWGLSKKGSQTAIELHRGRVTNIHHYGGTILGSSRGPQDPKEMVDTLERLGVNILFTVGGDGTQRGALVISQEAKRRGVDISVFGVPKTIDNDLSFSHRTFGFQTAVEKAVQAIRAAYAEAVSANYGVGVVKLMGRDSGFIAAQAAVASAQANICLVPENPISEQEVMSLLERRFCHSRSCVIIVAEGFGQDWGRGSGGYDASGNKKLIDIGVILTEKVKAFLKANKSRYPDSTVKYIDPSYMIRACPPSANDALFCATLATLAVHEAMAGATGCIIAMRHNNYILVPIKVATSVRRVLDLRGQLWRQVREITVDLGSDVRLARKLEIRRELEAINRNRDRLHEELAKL
3',5'-cyclic-AMP phosphodiesterase 4B (Homo sapiens), sequence (Q07343 whole entry, looked up): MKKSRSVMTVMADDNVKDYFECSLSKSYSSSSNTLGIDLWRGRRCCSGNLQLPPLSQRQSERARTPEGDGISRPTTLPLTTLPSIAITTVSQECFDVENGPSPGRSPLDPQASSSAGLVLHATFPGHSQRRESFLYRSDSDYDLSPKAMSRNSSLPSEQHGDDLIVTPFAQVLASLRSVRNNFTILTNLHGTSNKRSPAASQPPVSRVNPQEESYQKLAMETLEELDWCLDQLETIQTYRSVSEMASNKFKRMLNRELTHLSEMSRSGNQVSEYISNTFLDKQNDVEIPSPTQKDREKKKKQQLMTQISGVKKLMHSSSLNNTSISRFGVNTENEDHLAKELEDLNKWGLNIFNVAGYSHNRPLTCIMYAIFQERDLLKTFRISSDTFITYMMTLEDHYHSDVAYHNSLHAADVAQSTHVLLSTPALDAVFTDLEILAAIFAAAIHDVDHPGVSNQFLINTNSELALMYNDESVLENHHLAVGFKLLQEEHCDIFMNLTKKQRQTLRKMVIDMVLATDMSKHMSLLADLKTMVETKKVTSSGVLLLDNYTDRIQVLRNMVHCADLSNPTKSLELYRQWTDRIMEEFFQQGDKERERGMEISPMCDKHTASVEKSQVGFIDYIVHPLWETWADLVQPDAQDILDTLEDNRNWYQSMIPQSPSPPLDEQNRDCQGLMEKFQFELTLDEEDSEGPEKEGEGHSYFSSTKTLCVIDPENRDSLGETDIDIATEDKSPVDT
Luciferin 4-monooxygenase (Photinus pyralis), sequence (P08659 whole entry, looked up): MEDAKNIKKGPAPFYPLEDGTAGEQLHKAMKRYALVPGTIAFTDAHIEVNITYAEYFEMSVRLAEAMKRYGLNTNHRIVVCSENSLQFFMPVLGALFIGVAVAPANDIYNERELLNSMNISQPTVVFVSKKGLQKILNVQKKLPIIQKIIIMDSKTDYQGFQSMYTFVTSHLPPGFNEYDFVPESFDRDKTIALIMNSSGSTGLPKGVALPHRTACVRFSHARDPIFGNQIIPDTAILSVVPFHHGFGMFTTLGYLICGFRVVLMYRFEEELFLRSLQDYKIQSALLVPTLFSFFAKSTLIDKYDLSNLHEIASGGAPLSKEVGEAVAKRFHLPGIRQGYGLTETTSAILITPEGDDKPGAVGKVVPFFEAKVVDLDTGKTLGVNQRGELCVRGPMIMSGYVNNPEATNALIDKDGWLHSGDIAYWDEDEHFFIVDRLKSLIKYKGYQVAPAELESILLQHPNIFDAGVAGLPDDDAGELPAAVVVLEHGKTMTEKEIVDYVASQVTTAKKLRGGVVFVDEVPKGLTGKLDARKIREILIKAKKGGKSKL
Ubiquitin carboxyl-terminal hydrolase 1 (Homo sapiens), sequence (O94782 whole entry, looked up): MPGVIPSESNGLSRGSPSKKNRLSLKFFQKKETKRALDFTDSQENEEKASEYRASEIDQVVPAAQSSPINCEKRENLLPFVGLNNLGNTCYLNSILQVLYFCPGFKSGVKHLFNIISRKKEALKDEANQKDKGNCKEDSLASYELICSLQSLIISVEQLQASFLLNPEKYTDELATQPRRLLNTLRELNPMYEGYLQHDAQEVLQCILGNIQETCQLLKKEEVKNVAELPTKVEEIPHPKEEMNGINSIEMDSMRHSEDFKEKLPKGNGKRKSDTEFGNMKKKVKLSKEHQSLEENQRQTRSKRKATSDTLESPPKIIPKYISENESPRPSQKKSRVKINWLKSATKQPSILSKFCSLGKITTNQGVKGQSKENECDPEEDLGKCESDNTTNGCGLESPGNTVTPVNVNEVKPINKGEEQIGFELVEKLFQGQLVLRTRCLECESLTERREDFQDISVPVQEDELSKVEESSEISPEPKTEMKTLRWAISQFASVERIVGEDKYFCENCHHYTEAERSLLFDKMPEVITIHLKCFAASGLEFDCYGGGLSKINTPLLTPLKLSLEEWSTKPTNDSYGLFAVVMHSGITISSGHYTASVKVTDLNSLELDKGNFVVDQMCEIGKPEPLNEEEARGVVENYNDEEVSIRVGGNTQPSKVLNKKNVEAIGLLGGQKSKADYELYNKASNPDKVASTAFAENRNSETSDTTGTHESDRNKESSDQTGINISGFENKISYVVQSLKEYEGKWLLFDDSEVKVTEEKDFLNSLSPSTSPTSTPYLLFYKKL
Pyruvate kinase (Leishmania mexicana), sequence (Q27686 2-499 E452W): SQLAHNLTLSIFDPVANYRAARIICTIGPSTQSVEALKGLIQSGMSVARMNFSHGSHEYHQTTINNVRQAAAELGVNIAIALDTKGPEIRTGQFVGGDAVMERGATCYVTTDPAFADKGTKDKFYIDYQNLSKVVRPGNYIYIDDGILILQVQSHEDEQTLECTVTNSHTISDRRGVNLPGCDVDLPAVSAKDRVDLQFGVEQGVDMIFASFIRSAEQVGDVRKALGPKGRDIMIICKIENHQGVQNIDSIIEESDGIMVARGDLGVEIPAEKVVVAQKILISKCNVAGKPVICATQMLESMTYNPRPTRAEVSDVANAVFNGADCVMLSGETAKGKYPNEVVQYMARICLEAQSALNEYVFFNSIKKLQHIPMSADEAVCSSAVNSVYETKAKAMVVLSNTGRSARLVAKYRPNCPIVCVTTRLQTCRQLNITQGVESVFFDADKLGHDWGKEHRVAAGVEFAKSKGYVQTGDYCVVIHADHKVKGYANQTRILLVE
Alpha-galactosidase A (Homo sapiens), sequence (P06280 whole entry, looked up): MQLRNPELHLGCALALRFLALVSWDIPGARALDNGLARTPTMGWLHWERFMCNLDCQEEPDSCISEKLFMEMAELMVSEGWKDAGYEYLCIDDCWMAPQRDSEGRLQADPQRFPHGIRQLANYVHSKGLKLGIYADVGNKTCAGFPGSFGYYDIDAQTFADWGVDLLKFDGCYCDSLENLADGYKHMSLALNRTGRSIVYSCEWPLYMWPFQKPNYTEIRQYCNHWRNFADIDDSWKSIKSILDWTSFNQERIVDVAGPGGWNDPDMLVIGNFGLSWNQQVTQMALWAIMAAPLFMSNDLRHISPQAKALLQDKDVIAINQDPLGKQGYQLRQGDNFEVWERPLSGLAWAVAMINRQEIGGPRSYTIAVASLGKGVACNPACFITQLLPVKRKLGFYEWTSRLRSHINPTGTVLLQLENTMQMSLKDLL

Regarding `CC(=O)N(CC(O)CN(C(C)=O)c1c(I)c(C(=O)NC[C@@H](O)CO)c(I)c(C(=O)NC[C@@H](O)CO)c1I)c1c(I)c(C(=O)NC[C@@H](O)CO)c(I)c(C(=O)NC[C@@H](O)CO)c1I`, the activity change, negative = inhibition in test [1] (setting [17]) is 2.7% [at 17.2 µM] (inactive); in test [3], -2.76% [at 17.2 µM] (inactive); in test [9], 0.967% (inactive). Moreover, the Potency entry (in test [2]; in test [7]; in [8]; in test [11]; in the test on AS120; in the test with CP238) was “inactive” each time. The Potency result in the test on CP265 and in the test with FAB9 was “inactive” in each case. The activity, negative = inhibition in test [4] (setting [17]) is 4.45% [at 17.2 µM] (inactive); in test [13] (parasite line A), 5.56% (inactive); in [13] (parasite line B), 6.47% (inactive). For the same molecule, the Potency in test [5] and in test [6] was > 20.6 µM (inactive) each time. The max response in test [9] (setting [18]) was -17.3%; in test [9] (setting [19]), -18.3%. For the same molecule, the outcome in test [10] and in test [12] was inactive.

Consider `CN(C)CC[C@@H](c1ccccc1)c1ccccn1`, for which the values for the activity change, negative = inhibition in test [1] (at 17.2 µM (top of the series)), in [1] (at 38 µM (top of the series)) and in test [9] were 4.02% (inactive), 8.55% (inactive) and 1.47% (inactive), respectively. Moreover, the Potency entry in [2], in [7], in [8] and in [11] was “inactive” in each case. Moreover, the activity, negative = inhibition was 8.97% (inactive) in test [4] (at 17.2 µM (top of the series)) and 22.6% (inactive) in [4] (at 38 µM (top of the series)). Moreover, the Potency in test [5] is > 46 µM (inactive) and > 20.6 µM (inactive); in test [6], > 46 µM (inactive) and > 20.6 µM (inactive). Besides, the molecule was called inactive in test [14], in [15] and in test [16]. Besides, the max response in test [9] (setting [18]) was 1.01%; in test [9] (setting [19]) it was 2.03%.

With `NS(=O)(=O)c1cc([C@@]2(O)NC(=O)c3ccccc32)ccc1Cl`, the activity change, negative = inhibition was -7.43% [at 17.2 µM] (inactive) in test [1] (setting [17]), -15.2% [at 17.2 µM] (inactive) in [3] and -1.2% (inactive) in test [9]. The Potency entry (in [2]; in test [7]; in test [8]; in test [11]; in the test on AS120; with CP238) was “inactive” in each case. For the same molecule, the Potency result in the test on CP265 and with FAB9 was “inactive” throughout. For the same molecule, the results for the activity, negative = inhibition in test [4] (setting [17]), in test [13] (parasite line A) and in [13] (parasite line B) were 1.16% [at 17.2 µM] (inactive), -2.59% (inactive) and 2.66% (inactive), respectively. In addition, the Potency in [5] and in [6] was > 20.6 µM (inactive) each time. Moreover, the max response in test [9] (setting [18]) was -12.6%; in test [9] (setting [19]) it was -14.5%. The result in [10] and in [12] was inactive.

Take `CC(=O)Nc1c(I)c(C(=O)N[C@H]2[C@@H](O)[C@H](O)[C@H](CO)O[C@@H]2O)c(I)c(N(C)C(C)=O)c1I`: the values for the activity change, negative = inhibition in test [1] (setting [17]), in test [3] and in [9] were 9.89% [at 17.2 µM] (inactive), -0.843% [at 17.2 µM] (inactive) and -0.4% (inactive), respectively. Also, the Potency result (in [2]; in test [7]; in test [8]; in test [11]; in the test with AS120; with CP238) was “inactive” each time. Further, the Potency result with CP265 and in the test on FAB9 was “inactive” throughout. For the same molecule, the activity, negative = inhibition in test [4] (setting [17]) is -3.76% [at 17.2 µM] (inactive); in test [13] (parasite line A), 8.5% (inactive); in test [13] (parasite line B) it was 4.91% (inactive). Moreover, the Potency in [5] and in test [6] was > 20.6 µM (inactive) in each case. In addition, the max response in test [9] (setting [18]) is -8.07%; in test [9] (setting [19]), -5.12%. In addition, the molecule was called inactive in [10] and in test [12].
